Source: PubChem BioAssay AID1347418 (Sanford-Burnham Center for Chemical Genomics, 2020)
Among all 1,300 compounds or so, about 750 (58%) were called active. The list shows a part of the results. Unmarked numbers belong to inactive results.

Molecular target: Sulfhydryl oxidase 1 (Homo sapiens) (UniProt O00391)
Assay: inhibition of human sulfhydryl oxidase QSOX1 – biochemical, ROS-Glo H2O2 luminescence, HTS, primary screen (AID 1347418)
Conditions: recombinant QSOX1, ROS-Glo H2O2 luminescence; at 12.5 µM; active compounds read high; active = any value above zero

Sulfhydryl oxidase 1 (Homo sapiens), sequence (O00391 whole entry, looked up): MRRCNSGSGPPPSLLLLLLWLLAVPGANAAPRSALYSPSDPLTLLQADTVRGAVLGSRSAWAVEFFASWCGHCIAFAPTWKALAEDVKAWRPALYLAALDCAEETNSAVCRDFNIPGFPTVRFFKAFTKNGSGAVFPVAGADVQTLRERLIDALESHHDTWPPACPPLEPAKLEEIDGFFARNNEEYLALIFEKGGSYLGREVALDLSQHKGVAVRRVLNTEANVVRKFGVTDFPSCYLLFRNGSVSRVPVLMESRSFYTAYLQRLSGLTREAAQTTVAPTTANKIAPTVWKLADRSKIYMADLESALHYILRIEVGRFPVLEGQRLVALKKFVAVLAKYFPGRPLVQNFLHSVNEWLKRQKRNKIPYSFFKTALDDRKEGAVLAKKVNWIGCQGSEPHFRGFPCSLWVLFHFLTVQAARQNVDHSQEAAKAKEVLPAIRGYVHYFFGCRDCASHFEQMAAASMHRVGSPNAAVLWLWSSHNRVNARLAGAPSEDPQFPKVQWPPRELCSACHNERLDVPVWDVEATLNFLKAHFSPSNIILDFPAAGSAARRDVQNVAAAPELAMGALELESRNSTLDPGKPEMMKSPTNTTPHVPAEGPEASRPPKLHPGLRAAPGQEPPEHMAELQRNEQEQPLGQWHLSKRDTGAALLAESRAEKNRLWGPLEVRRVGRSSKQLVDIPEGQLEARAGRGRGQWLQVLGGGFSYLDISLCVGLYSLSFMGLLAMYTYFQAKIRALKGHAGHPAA

| SMILES | inhibition |
| --- | --- |
| NCCS(=O)O | -0.7% |
| CN1CCc2cc(Cl)c(O)cc2[C@@H](c2ccccc2)C1 | 10.2% (active) |
| COc1ccccc1N1CCN(CCCNc2cc(=O)n(C)c(=O)n2C)CC1 | 10.9% (active) |
| CN(C)CCCC1(c2ccc(F)cc2)OCc2cc(C#N)ccc21 (stereo unspecified) | -4.9% |
| COc1cc2nc(N3CCCN(C)CC3)nc(NC3CCN(Cc4ccccc4)CC3)c2cc1OC | 1.5% (active) |
| OC(CCN1CCCCC1)(c1ccccc1)C1CCCCC1 (stereo unspecified) | -2.5% |
| N#Cc1cc2nc(O)c(O)nc2cc1[N+](=O)[O-] | 0.9% (active) |
| CCCC(C(=O)OCCN(CC)CC)(c1ccccc1)c1ccccc1 | -0.5% |
| CCCC(CCC)C(=O)O | -0.3% |
| CCCC(=O)NCCc1c2n(c3ccc(OC)cc13)CCCc1ccccc1-2 | 15% (active) |
| Cn1cc(C(=O)OCC2CCN(CCNS(C)(=O)=O)CC2)c2ccccc21 | -2.2% |
| COc1ccc([C@@H]2Sc3ccccc3N(CCN(C)C)C(=O)[C@@H]2OC(C)=O)cc1 | -0.6% |
| CC(/C=C/c1cccc(Oc2ccc(F)cc2)c1)N(O)C(N)=O (stereo unspecified) | 2.4% (active) |
| O=c1cc(-c2ccccc2)[nH]c2nc(Cl)ccc12 | -0.2% |
| O=[N+]([O-])c1cccc2cn[nH]c12 | -7.7% |
| N=C(N)SCCN | 6.4% (active) |
| Nc1ncnc2c1c(-c1ccc(Oc3ccccc3)cc1)cn2C1CCCC1 | -2.9% |
| COc1cc2nc(N3CCN(C(=O)C4COc5ccccc5O4)CC3)nc(N)c2cc1OC (stereo unspecified) | 4.9% (active) |
| S=C([S-])OC1CC2C[C+]1C1CCCC21 (stereo unspecified) | -1.8% |
| COc1cc(CC(=O)O)ccc1O | 11% (active) |
| Cc1cccc(C#Cc2ccccc2)n1 | 2.9% (active) |

| SMILES | inhibition |
| --- | --- |
| CCc1c(C(=O)NCCc2ccc(N3CCCCC3)cc2)[nH]c2ccc(Cl)cc12 | 1.2% (active) |
| CC(=O)[C@]1(O)Cc2c(O)c3c(c(O)c2[C@@H](O[C@H]2C[C@H](N)[C@H](O)[C@H](C)O2)C1)C(=O)c1ccccc1C3=O | -0.7% |
| CC1=C(CC(=O)O)c2cc(F)ccc2/C1=C\c1ccc(S(C)=O)cc1 (stereo unspecified) | -0.4% |
| O=C(OCCN1CCOCC1)C1(c2ccccc2)CCCCC1 | 2.5% (active) |
| Oc1ccc(-c2nc(-c3ccc(F)cc3)c(-c3ccncc3)[nH]2)cc1 | 31.8% (active) |
| CCCCCN(CCCCC)C(=O)C(CCC(=O)O)NC(=O)c1ccc(Cl)c(Cl)c1 (stereo unspecified) | 3% (active) |
| CCN(CC)CCOC(=O)c1cc(Cl)c(N)cc1OC | -5.7% |
| Cc1cn[nH]c1 | 1.9% (active) |
| Cn1cc(C2=C(c3ccc(Cl)cc3Cl)C(=O)NC2=O)c2ccccc21 | -1.7% |
| CC1=C(/C=C/C(C)=C/C=C/C(C)=C/C(=O)Nc2ccc(O)cc2)C(C)(C)CCC1 | 1.8% (active) |
| CC[C@H](C)C(=O)O[C@H]1CCC=C2C=C[C@H](C)[C@H](CC[C@@H]3C[C@@H](O)CC(=O)O3)[C@H]21 | -6.8% |
| Fc1ccc(C(c2ccc(F)cc2)N2CCN(C/C=C/c3ccccc3)CC2)cc1 | 0.4% (active) |
| CS(=O)(=O)Nc1ccc([N+](=O)[O-])cc1Oc1ccccc1 | -0.8% |
| O=C(c1ccc(Cl)cc1)N1CCN(c2ccc([N+](=O)[O-])c3ncccc23)CC1 | 1.5% (active) |
| S=C(Nc1ccccc1)Nc1nccs1 | -0.6% |
| Oc1cc(O)cc(/C=C/c2ccc(O)c(O)c2)c1 | 44% (active) |
| CN(C)S(=O)(=O)c1ccc2c(c1)/C(=C/c1cc3c([nH]1)CCCC3)C(=O)N2 | -4.7% |
| NC1(C(=O)O)CC1 | 5.5% (active) |
| CCn1cc(C(=O)O)c(=O)c2cc(F)c(N3CCNC(C)C3)c(F)c21 (stereo unspecified) | -1.7% |
| COCCOC(=O)C1=C(C)NC(C)=C(C(=O)OC(C)C)C1c1cccc([N+](=O)[O-])c1 (stereo unspecified) | -2.5% |
| O=C(c1ccc(OCCCc2cnc[nH]2)cc1)C1CC1 | -3.2% |

| SMILES | inhibition |
| --- | --- |
| C=C[C@H]1CN2CC[C@@H]1C[C@@H]2[C@H](O)c1ccnc2ccc(OC)cc12 | -1.1% |
| CNCCc1cnc(CCC(c2ccccc2)c2ccccc2)[nH]1 | -2.3% |
| OCCN1CCN(CCCN2c3ccccc3C=Cc3ccccc32)CC1 | 6.4% (active) |
| Fc1cccc(/C=N/N=C/c2cccc(F)c2)c1 | 1.9% (active) |
| CC(=O)O[C@H]1Cc2ccccc2N(C(N)=O)c2ccccc21 | 0.3% (active) |
| Nc1nc(SCc2ccc([N+](=O)[O-])cc2)c2ncn([C@@H]3O[C@H](CO)[C@H](O)C3O)c2n1 (stereo partly specified) | 4.9% (active) |
| N#Cc1cc([N+](=O)[O-])c2sc(C(N)=O)[n+]([O-])c2c1 | 2.3% (active) |
| CCC1(c2ccccc2)C(=O)NCNC1=O | 2.4% (active) |
| CCC(NC(C)C)C(O)c1ccc(O)c(O)c1 (stereo unspecified) | 6.4% (active) |
| Nc1ncnc2c1c(I)cn2[C@@H]1C[C@H](N)[C@@H](O)[C@H]1O | 2.7% (active) |
| COCC(=O)O[C@]1(CCN(C)CCCc2nc3ccccc3[nH]2)CCc2cc(F)ccc2[C@@H]1C(C)C | -5.7% |
| COc1cc(OC)c(/C=C2/C(=O)Nc3ccccc32)c(OC)c1 | -8.1% |
| CN(C)CCCO[C@@H]1[C@H]2OC(C)(C)O[C@H]2O[C@@H]1C(O)CO (stereo partly specified) | 1.3% (active) |
| CN1CCN(CCCN2c3ccccc3Sc3ccc(C(F)(F)F)cc32)CC1 | 27.4% (active) |
| Cc1nc2n(c(=O)c1CCN1CCC(c3noc4cc(F)ccc34)CC1)CCCC2O (stereo unspecified) | 1.5% (active) |
| CCSC(=N)N | 0.7% (active) |
| CC1C(=O)N(C)C(=O)c2nc[nH]c21 (stereo unspecified) | 0.5% (active) |
| O=c1[nH]cc(F)c(=O)[nH]1 | 0.8% (active) |
| Cc1cccc(C(=O)NCN2CCN(c3ccccc3C#N)CC2)c1 | -1.8% |
